Tests used:
Test in all cases: PBM binding z-score (relative to random genomic background probes); higher = stronger binding; sequences stand for … in GC…GCGATTGACAGCGTAGAATGAAGG
[1] = system: FXR:RXRa (NR concentration 270 nM, RXRa partner concentration 90 nM)
Outline: (§1)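 Ligand-free nuclear receptor dimers were applied to custom Agilent 4×180K protein-binding microarrays whose double-stranded probes carried direct-repeat seeds, single-nucleotide variants, half-site ablations and random human genomic background sequences in 34-nt variable regions. Incubation lasted 1 h. Binding z-scores were computed against the random background probes from regression-normalized fluorescence.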

[2] = system: LXRa:RXRa (NR concentration 270 nM, RXRa partner concentration 90 nM)
Outline: as §1

[3] = system: LXRa homodimer (NR concentration 270 nM)
Outline: as §1

[4] = system: LXRb:RXRa (NR concentration 270 nM, RXRa partner concentration 90 nM)
Outline: as §1

[5] = system: LXRb homodimer (NR concentration 270 nM)
Outline: as §1

[6] = system: PPARa:RXRa (NR concentration 270 nM, RXRa partner concentration 90 nM)
Outline: as §1

[7] = system: PPARg:RXRa (NR concentration 180 nM, RXRa partner concentration 90 nM)
Outline: as §1

[8] = system: PPARg:RXRa 270nM:90nM, anti-RXR (NR concentration 270 nM, RXRa partner concentration 90 nM)
Outline: as §1

[9] = system: PPARg:RXRa 30nM:10nM, anti-RXR (NR concentration 30 nM, RXRa partner concentration 10 nM)
Outline: as §1

[10] = system: PPARg:RXRa 90nM:30nM, anti-RXR (NR concentration 90 nM, RXRa partner concentration 30 nM)
Outline: as §1

Sequence	PBM binding z-score [1]	PBM binding z-score [2]	PBM binding z-score [3]	PBM binding z-score [4]	PBM binding z-score [5]	PBM binding z-score [6]	PBM binding z-score [7]	PBM binding z-score [8]	PBM binding z-score [9]	PBM binding z-score [10]
CGAACTAGGTAAAGGACAGTGAATCTCCGCACGC	-0.281	-0.379	-0.301	-0.788	-0.59	1.32	1.51	1.3	-0.0812	0.891
CGCACTAGGTCAAAGGACAGTGAAAGGCGACGTA	4.07	2.88	0.082	1.83	-0.151	5.48	10.1	8.55	8.13	8.98
CCTACTGGGCCAAAAATGTCATTGATGCCGATAA	-0.451	-0.771	-0.332	-0.343	-0.655	0.13	0.537	0.911	-0.0652	0.391
ATATGTAGGTTAGGGTAATTCAGAAAGTAGGGAA	1.61	1.22	0.994	1.87	1.03	3.31	4.75	3.91	2.13	3.13
TTACGAAGGTGAAAGGTCGTTGATGCACGCCTTG	3.43	3.33	0.283	2.75	-0.598	5.25	8.12	7.35	6.74	8.17
CGTCAACGTTCAACTAAGGTAACGTAAAGCACGC	0.828	0.246	0.102	0.277	0.346	0.566	0.682	0.178	-0.166	-0.0957
ATATGTAGGTTAGGGTCATACAGAAAGTAGGGAA	4.95	4.24	0.95	4.42	1.32	5.66	8.3	6.82	4.46	6.69
CCTTCTGGGCCATTCAGAGGTCATTGATCATATG	2.86	4.26	6.84	3.99	0.742	4.02	1.85	2.79	0.927	2.05
ATCTCTAGGTAAAGGTCAGTGAAAGATCGATAGA	3.48	3.55	1.74	3.42	1.54	4.32	6.77	6.29	4.39	6.41
ATATGTGGGTTATCGGGTCATTCAGTTTGCGCAT	3.03	2.75	1.74	3.53	1.8	4.86	6.89	5.78	3.08	5.43
CGTCCAAGGTCACAGGAGGTCAGTGAAGACAGAT	7.67	7.39	4.32	5.97	0.764	6	6.76	6.69	3.37	5.61
TCTGCTGGGTCAACGATGGTCAGCTAATCTGCTA	2.59	1.95	-0.835	1.16	-0.168	3.19	1.92	2.57	1.69	2.14
TTACCAAGGTGACCTGAGGTCGTTGATCCAACTC	3.01	5.21	3.22	3.72	-0.159	3.47	1.7	2.13	0.705	1.34
CGATCTAGGTCAAAGGACAGTGAAAGGCGACGTA	4	2.77	-0.0244	1.53	-0.237	5.27	10.3	8.3	8.39	9.24
CAGACTAGGTCAAAGGTCAAAGTCGAGCCAACCA	8.06	6.96	4.82	7.09	2.54	7.49	13.9	10.9	13.4	13.3
ATATGTAGGTTACATCCGAGTCATTCAGGCTATG	0.413	1.95	0.304	0.957	0.682	3.1	5.14	4.01	1.78	3.1
TTACCAAGGTTAAAGGTCGTTGATGCACGCCTTG	4.98	5.1	1.51	4.06	0.439	5.64	7.98	8.34	8.79	8.95
ATATGTAGGTTAGGGTCCTTCAGAAAGTAGGGAA	0.884	0.754	0.168	1.21	0.702	3.14	4.35	3.79	1.56	2.95
CGTCTAAGGTCAAGGTCAGTGAAAGAGACTCGAA	8.18	6.22	1.33	5.02	1.18	6.43	6.86	6.78	3.43	5.94
ATATGTAGGTAAGGGTCATTCAGAAAGTAGGGAA	4.33	4.17	1.56	4.24	1.45	5.52	7.89	6.82	4.58	6.85
CGAACTAGGTCAAAGGACAGTAAAAGGCGACGTA	4.06	2.48	0.208	2.04	-0.428	5.67	9.93	8.18	7.65	8.57
TAGCCTAGCTCATTCAGGGGCCAGTATAGAAAGC	-0.836	-1	-1.16	-0.368	-0.132	-1.13	-0.0519	-0.988	-0.46	-0.823
ATATGTAGCTTAAGGGTCATTCAGGTTGGTTCGC	3.83	3.86	1.83	3.79	0.863	4.2	3.93	5.35	3.44	5.39
CCTACTGGGCCAAAGGCCATTGATTCCAATGCTC	-0.204	-0.344	-0.23	-0.115	-0.699	3.51	7.53	7.54	6.63	7.44

From the supplement of paper PMC6555819
